One may read the AC50 as the midpoint of the concentration-response curve, whichever way the signal moves.

Experimental findings from PubChem BioAssay are described below.

Results filed as inconclusive are left out. Activity calls are given as the source filed them. Unless noted, the limit is not given here; nearly all actives have AC50 up to about 26 µM.

One experiment in a line: viability loss in pontine glioma line – cell-based, SU-DIPG-XIII, MIPE5.0, CellTiter-Glo, qHTS, dose response (AID 1347064; cut-off not given, nearly all actives have AC50 up to about 23 µM;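 as to AC50: cells exposed to compound for 48 hours before the viability read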). The conditions noted are these: CellTiter-Glo ATP luminescence.
As for `Cn1c(COP(=O)(NCCBr)NCCBr)cnc1[N+](=O)[O-]`, the outcome was inactive.

On to `CC(=O)Nc1ccc(OC[C@](C)(O)C(=O)Nc2ccc([N+](=O)[O-])c(C(F)(F)F)c2)cc1`, for which the result was inactive.

Take `CN(C)c1cc2c(cc1Sc1nc3c(N)nccc3n1CCNCC(C)(C)C)OCO2`: the half-maximal activity concentration (AC50) was 1.32 µM (active).

Take `C=C(C)[C@@H]1CCC(C)=C[C@H]1c1c(O)cc(CCCCC)cc1O`: the AC50 was 23.5 µM (active).

Take `COc1ccc(N(C(=O)Oc2c(C)cccc2C)c2ccnc(Nc3ccc(N4CCN(C)CC4)cc3)n2)c(OC)c1`: the AC50 was 14.8 µM (active).

As for `COC(=O)[C@@]12OC[C@]34[C@H]([C@@H](O)[C@@H]1O)[C@@]1(C)CC(=O)C(O)=C(C)[C@@H]1C[C@H]3OC(=O)[C@H](OC(=O)/C=C(\C)C(C)C)[C@@H]24`, the concentration at half-maximal activity (AC50) was 0.059 µM (active).

With `COc1cc(C(=O)N2CC[C@@H](O)[C@@H](N)C2)cc2nc(-c3cc4ccccc4n3CC3CC3)n(C)c12`, the AC50 was 23.5 µM (active).

On to `CC(N[C@H]1C[C@@H]1c1ccccc1)c1ccc2c(c1)OCCO2` (some centres not stated), for which the molecule was classed as inactive.

Turning to `C[C@H]1[C@H](O)[C@@H](C)/C=C/C=C/CC/C=C/C=C/C=C/C=C/[C@H](O[C@@H]2O[C@H](C)[C@@H](O)[C@H](N)[C@@H]2O)C[C@@H]2O[C@](O)(C[C@@H](O)[C@H](O)CC[C@@H](O)C[C@@H](O)C[C@@H](O)CC(=O)O[C@H]1C)C[C@H](O)[C@H]2C(=O)O`, the molecule was classed as inactive.

Take `CC(C)(C)c1cc(C=C(C#N)C#N)cc(Br)c1O`: the concentration at half-maximal activity (AC50) is 18.6 µM (active).

A further experiment in a line: viability loss in pontine glioma line – cell-based, SU-DIPG-XXV, MIPE5.0, CellTiter-Glo, qHTS, dose response (AID 1347065).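 Also: cells exposed to compound for 48 hours before ATP readout.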 Conditions: CellTiter-Glo ATP luminescence. (Cellular ATP, detected with luciferase, serves as a proxy for viable cell number.)
For `CCN1C[C@]2(OC(=O)c3ccccc3NC(C)=O)CC[C@H](OC)[C@@]34[C@@H]2C[C@@H]([C@@H]13)[C@@]1(O)C[C@H](OC)[C@H]2C[C@@H]4[C@]1(O)[C@H]2OC`, the molecule was called inactive.

For the molecule `C[C@@H]1O[C@@H](O[C@@H]2C=C3CC[C@@H]4[C@H](CC[C@]5(C)[C@@H](c6ccc(=O)oc6)CC[C@]45O)[C@@]3(C)CC2)[C@H](O)[C@H](O)[C@H]1O`, the AC50 is 0.0186 µM (active).

For the molecule `CCOc1ccccc1-n1c(C(C)N2CCN(C(=O)COc3ccc(Cl)cc3)CC2)nc2ccccc2c1=O` (configuration not stated), the AC50 was 18.6 µM (active).

For `NC(=O)[C@@H](CC1CC1)[C@@H](CCC(F)(F)F)C(=O)N[C@H]1N=C(c2ccccc2)c2cccc(F)c2NC1=O`, the molecule was called inactive.

Turning to `CN[C@@H]1C[C@H]2O[C@@](C)([C@@H]1OC)n1c3ccccc3c3c4c(c5c6ccccc6n2c5c31)C(=O)NC4`, the half-maximal activity concentration (AC50) is 0.209 µM (active).

Turning to `C[C@]12CC[C@H]3[C@@H](CC[C@@]45O[C@@H]4C(O)=C(C#N)C[C@]35C)[C@@H]1CC[C@@H]2O`, the concentration at half-maximal activity (AC50) is 20.9 µM (active).

Take `c1ccc2c(CN3CCNCC3)cccc2c1`: the call was inactive.

With `Cn1c(/C=C/CO)c(CO)c2c1C(=O)C=C(N1CC1)C2=O`, the call was inactive.

Consider `CC1=C2C[C@H]3[C@@H](CC=C4C[C@@H](O)CC[C@@]43C)[C@@H]2CC[C@]12O[C@@H]1C[C@H](C)CN[C@H]1[C@H]2C`, for which the call was inactive.

Regarding `O=c1[nH]c2ccc(Cl)cc2c(N[C@@H]2CN3CCC2CC3)c1-c1nc2ccccc2[nH]1`, the AC50 was 3.72 µM (active).

Regarding `O=C(Nc1ccncc1)C(=O)c1cn(Cc2ccc(Cl)cc2)c2ccccc12`, the half-maximal activity concentration (AC50) was 0.148 µM (active).

Regarding `CN1[C@@H]2CC(O)C[C@H]1[C@@H]1O[C@@H]12` (some centres not stated), the call was inactive.

On to `Cc1[nH]ncc1-c1cc2nc([C@@H]3CC4CCN3CC4)[nH]c(=O)c2s1`, for which the AC50 was 16.6 µM (active).

Take `O=C(O)CNC(=O)C1C(=O)N(C2CCCCC2)C(=O)N(C2CCCCC2)C1=O`: the molecule was called inactive.

Take `COc1cc2c(cc1F)C(c1ccccc1Cl)=Nc1c(n[nH]c1C)N2`: the AC50 is 13.2 µM (active).

`O=C(NCCCNc1nc(Nc2ccc(N3CCOCC3)cc2)ncc1C1CC1)C1CCC1`: the AC50 is 16.6 µM (active).

Turning to `C[C@]12Cc3cn[nH]c3C[C@@H]1CC[C@@H]1[C@@H]2CC[C@@]2(C)[C@H]1CC[C@]2(C)O`, the molecule was classed as inactive.

As for `CN1C(=O)[C@@H](NC(=O)[C@H](CCC(F)(F)F)[C@H](CCC(F)(F)F)C(N)=O)N=C(c2ccccc2)c2ccccc21`, the call was inactive.

For `CC[C@H]1/C=C\C=C/C[C@@H](C)[C@H](O)[C@@](C)(O)C(=O)[C@@H](C)[C@H](O)[C@@H](C)C(=O)[C@@H](C)[C@H](O)[C@@H](C)/C=C/C(=O)O[C@@H]2[C@H](C)[C@H](CC1)O[C@]1(CC[C@H](C)[C@H](C[C@@H](C)O)O1)[C@H]2C`, the AC50 was 0.00525 µM (active).

For `Cc1ncc(OC[C@@]2(c3cccc(F)c3)C[C@H]2C(=O)Nc2ccc(F)cn2)c(C)n1`, the call was inactive.

For `COc1cc(C)[nH]c(=O)c1CNC(=O)c1c(C)n([C@H](C)C2CCOCC2)c2ccccc12`, the result was inactive.

Take `CC1(C)CC[C@]2(NC(=O)C(C)(F)F)CC[C@]3(C)[C@H](C(=O)C=C4[C@@]5(C)C=C(C#N)C(=O)C(C)(C)[C@@H]5CC[C@]43C)[C@@H]2C1`: the concentration at half-maximal activity (AC50) is 9.34 µM (active).

For the molecule `CC(=O)OC[C@H]1O[C@@H]([S-])[C@H](OC(C)=O)[C@@H](OC(C)=O)[C@@H]1OC(C)=O.CC[PH+](CC)CC.[Au]`, the concentration at half-maximal activity (AC50) was 1.18 µM (active).

For the molecule `COc1cc(C)[nH]c(=O)c1CNC(=O)c1c(C)n([C@H](C)C2CCN(CC(F)(F)F)CC2)c2ccccc12`, the molecule was classed as inactive.

For `C/C1=C/C[C@@H](/C(C)=C/c2csc(C)n2)OC(=O)C[C@H](O)C(C)(C)C(=O)[C@H](C)[C@@H](O)[C@@H](C)CCC1`, the AC50 was 0.00417 µM (active).

For `O=S(=O)(F)Cc1ccccc1`, the call was inactive.

For the molecule `C[C@@H]1CC[C@@]2(OC1)O[C@H]1C[C@H]3[C@@H]4CC=C5C[C@@H](O[C@@H]6O[C@H](CO)[C@@H](O[C@@H]7O[C@@H](C)[C@H](O)[C@@H](O)[C@H]7O)[C@H](O)[C@H]6O[C@@H]6O[C@@H](C)[C@H](O)[C@@H](O)[C@H]6O)CC[C@]5(C)[C@H]4CC[C@]3(C)[C@H]1[C@@H]2C`, the AC50 was 0.468 µM (active).

Consider `Cn1c(COP(=O)(NCCBr)NCCBr)cnc1[N+](=O)[O-]`, for which the outcome was inactive.

On to `CC(=O)Nc1ccc(OC[C@](C)(O)C(=O)Nc2ccc([N+](=O)[O-])c(C(F)(F)F)c2)cc1`, for which the outcome was inactive.

Take `CN(C)c1cc2c(cc1Sc1nc3c(N)nccc3n1CCNCC(C)(C)C)OCO2`: the AC50 is 0.661 µM (active).

In the case of `COc1ccc(N(C(=O)Oc2c(C)cccc2C)c2ccnc(Nc3ccc(N4CCN(C)CC4)cc3)n2)c(OC)c1`, the half-maximal activity concentration (AC50) is 10.5 µM (active).

Turning to `O=C(CBr)N1CC([N+](=O)[O-])([N+](=O)[O-])C1`, the molecule was called inactive.

In the case of `COC(=O)[C@@]12OC[C@]34[C@H]([C@@H](O)[C@@H]1O)[C@@]1(C)CC(=O)C(O)=C(C)[C@@H]1C[C@H]3OC(=O)[C@H](OC(=O)/C=C(\C)C(C)C)[C@@H]24`, the half-maximal activity concentration (AC50) is 0.0105 µM (active).

As for `COc1cc(C(=O)N2CC[C@@H](O)[C@@H](N)C2)cc2nc(-c3cc4ccccc4n3CC3CC3)n(C)c12`, the AC50 was 29.5 µM (active).

Regarding `CC(N[C@H]1C[C@@H]1c1ccccc1)c1ccc2c(c1)OCCO2` (some centres not stated), the result was inactive.

`C[C@H]1[C@H](O)[C@@H](C)/C=C/C=C/CC/C=C/C=C/C=C/C=C/[C@H](O[C@@H]2O[C@H](C)[C@@H](O)[C@H](N)[C@@H]2O)C[C@@H]2O[C@](O)(C[C@@H](O)[C@H](O)CC[C@@H](O)C[C@@H](O)C[C@@H](O)CC(=O)O[C@H]1C)C[C@H](O)[C@H]2C(=O)O`: the outcome was inactive.

`CC(C)(C)c1cc(C=C(C#N)C#N)cc(Br)c1O`: the AC50 is 23.5 µM (active).
